The source of these data is PubChem BioAssay (Tox21).

Each structure is given as a SMILES string. Values without a mark were called inactive. Inconclusive results are not listed. Calls of active or inactive are those of the source. Unless noted, the call rests on the fitted dose curve; in most records, active means well fitted curve in the direction sought with a large enough effect in the repeat runs; inconclusive means weak or mixed curves; inactive means no such curve, though single readings can be large; an effect the other way counts as inactive or inconclusive.

Experiment [1] can be described thus: A CellTox Green Cytotoxicity Assay to monitor cytotoxicity in HEK293 cells - 8 hour (AID 1224884). Further: on the % scale 0 is the no-effect control and ±100 the full control effect; nearly all actives have a fitted effect of over 35% in size. Put shortly: (§1)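 Seeding of HEK293 cells together with cytotoxicity dye preceded a 5 h incubation at 37 C/5% CO2. Test compounds in DMSO were then added and fluorescence monitored across 40 h.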
The nature of experiment [2]: qHTS RealTime-Glo MT Cell Viability Assay in HepG2 cells - 16 hour (AID 1224885). Further: on the % scale 0 is the no-effect control and ±100 the full control effect; nearly all actives have a fitted effect of over 50% in size. In outline:
(§2)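 HepG2 suspension premixed with RealTime-Glo reagents is plated at 600 cells per well and left 5 h at 37 C/5% CO2. Compounds in DMSO then go in, and bioluminescence reflecting viable cell number is recorded over 40 h.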

Experiment [3] is described as follows: A CellTox Green Cytotoxicity Assay to monitor cytotoxicity in HEK293 cells - 16 hour (AID 1224888). Further: on the % scale 0 is the no-effect control and ±100 the full control effect; nearly all actives have a fitted effect of over 35% in size. In outline:
as §1

Experiment [4] can be described thus: qHTS RealTime-Glo MT Cell Viability Assay in HepG2 cells - 0 hour (AID 1224889). Further: on the % scale 0 is the no-effect control and ±100 the full control effect; nearly all actives have a fitted effect of over 50% in size. In outline:
as §2

The nature of experiment [5]: A CellTox Green Cytotoxicity Assay to monitor cytotoxicity in HepG2 cells - 8 hour (AID 1224890). Further: on the % scale 0 is the no-effect control and ±100 the full control effect; nearly all actives have a fitted effect of over 45% in size. Put shortly:
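Nonlytic assay: viable cells exclude the dye, so fluorescence scales with cell death. HepG2 at 600 cells/well, compounds added after 5 h, signal read across 40 h.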

Experiment [6] is described as follows: qHTS assay to identify small molecule antagonists of the androgen receptor (AR) signaling pathway using the MDA cell line in the presence of 0.5 nM R1881 - cell viability counter screen (AID 1259242). Further: on the % scale 0 is the no-effect control and ±100 the full control effect; nearly all actives have a fitted effect of over 45% in size. In outline: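 R1881 at 0.5 nM final stimulated MDA-kb2 cells during 16 hr compound treatment at 37C. Cytotoxicity read: CellTiter-Fluor fluorescence after 30 min.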

Experiment [7] deals with Estrogen receptor (Homo sapiens) (UniProt P03372). The experiment is described as follows: qHTS assay to identify small molecule antagonists of the estrogen receptor alpha (ER-alpha) signaling pathway using the BG1 cell line in the presence of 0.1 nM 17-beta-estradiol (AID 1259244). Further: nearly all actives have a fitted effect of over 50% in size. Further: potency means the concentration at half of the fitted maximal effect. Put shortly:
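VM7Luc4E2; 4xERE-luciferase; 0.1 nM E2 final; 22 h co-incubation, 37C; ONE-Glo luminescence after 30 min at room temperature.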

Experiment [8] can be described thus: qHTS assay to identify small molecule HDAC inhibitors (AID 1259364). Further: potency means the concentration at half of the fitted maximal effect.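 Further: wild-type HCT-116 cells with endogenous class I/II HDAC activity; nearly all actives have a fitted effect of over 45% in size.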 In outline: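 Relative class I and II HDAC activity is taken from the luminogenic signal in HCT-116 cells, with compound exposure 2 hr and reagent development 30 min at room temperature.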
Experiment [9] is described as follows: qHTS assay to identify small molecule agonists of the sonic hedgehog signaling (Shh) pathway - cell viability counter screen (AID 1259366). Further: nearly all actives have a fitted effect of over 50% in size. Further: potency means the concentration at half of the fitted maximal effect. Put shortly: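 CellTiter-Fluor fluorescence read-out, 1 hr at 37C, added after 23hr compound exposure. Cells: 3T3 Gli1-Luc, an NIH/3T3 clone with stably integrated Gli1-Luc reporter, plated 4hr before compound.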
Experiment [10] can be described thus: qHTS assay to identify small molecule antagonists of the sonic hedgehog signaling (Shh) pathway - cell viability counter screen (AID 1259367). Further: nearly all actives have a fitted effect of over 55% in size. Further: potency means the concentration at half of the fitted maximal effect. Put shortly:
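NIH/3T3-derived Gli1-Luc reporter cells (2,000 per well) rested 4 hr at 37 C, then received DMSO compounds plus conditioned medium. After 23 hr of treatment, CellTiter-Fluor was added for 1 hr at 37C and fluorescence read.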

The target in experiment [11] is Estrogen receptor beta (Homo sapiens) (UniProt Q92731). Kind of experiment: qHTS assay to identify small molecule agonists of the estrogen receptor beta (ER-beta) signaling pathway (AID 1259377; active means well fitted activation curve with a large enough effect in the signal ratio in the repeat runs, not every such curve was filed as active; the % refers to the signal ratio; further: on the % scale 0 is the no-effect control and ±100 the full control effect). Put shortly: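 Beta-lactamase reporter readout: fluorescence of LiveBLAzer B/G FRET substrate after 2 h at room temperature, following 16 h compound treatment of ER-beta-UAS-bla HEK293T cells at 37C in 2% charcoal-stripped FBS medium.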

For experiment [12] the target is unchanged. Kind of experiment: qHTS assay to identify small molecule antagonists of the estrogen receptor beta (ER-beta) signaling pathway (AID 1259378; active means well fitted inhibition curve with a large enough effect in the signal ratio in the repeat runs, not every such curve was filed as active; the % refers to the signal ratio; further: on the % scale 0 is the no-effect control and ±100 the full control effect). Put shortly:
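ER-beta-UAS-bla HEK293T (GripTite) cells in 2% charcoal-stripped FBS medium were preincubated 6 hr at 37C, dosed with compound, then stimulated with 1 nM E2 (final) for 16 hr; beta-lactamase reporter read by B/G FRET fluorescence after 2 hr substrate loading.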

Experiment [13] is described as follows: qHTS RealTime-Glo MT Cell Viability Assay in HEK293 cells - 24 hour (AID 1224886). Further: nearly all actives have a fitted effect of over 50% in size. Further: potency means the concentration at half of the fitted maximal effect. Put shortly:
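Reads taken at 0, 8, 16, 24, 32 and 40 h from the same wells. HEK293 cells (600/well) carried RealTime-Glo reagents from seeding, with compound added after a 5 h settle at 37 C.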

Experiment [14] in a line: qHTS RealTime-Glo MT Cell Viability Assay in HEK293 cells - 8 hour (AID 1224887). In outline:
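Tox21 screen in HEK293 using RealTime-Glo MT chemistry, with cells and reagent co-dispensed. Luminescence proportional to viable cell number was captured at intervals during 40 h compound exposure at 37 C.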

The target in experiment [15] is Androgen receptor (Homo sapiens) (UniProt P10275). Kind of experiment: qHTS assay to identify small molecule antagonists of the androgen receptor (AR) signaling pathway using the MDA cell line in the presence of 0.5 nM R1881 (AID 1259243). Further: nearly all actives have a fitted effect of over 50% in size. Further: potency means the concentration at half of the fitted maximal effect. Put shortly:
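We exposed MDA-kb2 cells to compounds under 0.5 nM R1881 stimulation for 16 hr at 37C and quantified MMTV-driven luciferase by luminescence.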

Experiment [16] can be described thus: qHTS assay to identify small molecule HDAC inhibitors - cell viability counter screen (AID 1259365). In outline: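 HCT-116 (wild type), 1,500 cells/well, overnight 37C/5% CO2; compound in DMSO 2hr; CellTiter-Glo 30min RT; luminescence read.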
Experiment [17] is described as follows: qHTS assay to identify small molecule agonists of the sonic hedgehog signaling (Shh) pathway (AID 1259368; calls by dose curve;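 further: NIH/3T3-derived 3T3Gli1-Luc cells carrying a stable Gli1-driven firefly luciferase reporter; series mostly up to about 92 µM; on the % scale 0 is the no-effect control and ±100 the full control effect; nearly all actives have a fitted effect of over 15% in size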). In outline:
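Mouse fibroblast (NIH/3T3) reporter cells with stably integrated Gli1-Luc were treated 24 hr with compound; firefly luciferase luminescence served as the read-out.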

The nature of experiment [18]: qHTS assay to identify small molecule phospholipidosis (PLD) inducers (AID 1259344; active means well fitted curve in the direction sought with a large enough effect; an effect the other way counts as inactive or inconclusive; further: on the % scale 0 is the no-effect control and ±100 the full control effect). Put shortly:
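HepG2 cells on collagen I, attached 4 h at 37 C, were co-treated with compound and LipidTOX Red dye for 24 h at 37 C, then fixed with paraformaldehyde plus Hoechst 33342 and imaged by high-content microscopy for phospholipid accumulation.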

Experiment [19] in a line: qHTS assay to identify small molecule antagonists of the sonic hedgehog signaling (Shh) pathway (AID 1259369; calls by dose curve; further: potency means the concentration at half of the fitted maximal effect; nearly all actives have a fitted effect of over 45% in size). Put shortly:
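Conditioned medium drives Shh signalling in 3T3Gli1-Luc cells; compounds in DMSO co-applied, 24hr at 37 C, then luciferase luminescence.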

A short description of experiment [20]: qHTS assay to identify small molecule antagonists of the estrogen receptor alpha (ER-alpha) signaling pathway using the BG1 cell line in the presence of 0.1 nM 17-beta-estradiol - cell viability counter screen (AID 1259241). Further: on the % scale 0 is the no-effect control and ±100 the full control effect; nearly all actives have a fitted effect of over 40% in size. Put shortly: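 Live-cell protease activity (CellTiter-Fluor fluorescence, 30 min) was read in the same wells after VM7Luc4E2 cells had been exposed to compounds with 0.1 nM 17beta-estradiol for 22 hr at 37C.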

Chain of Estrogen receptor (Homo sapiens) (P03372 whole entry, looked up): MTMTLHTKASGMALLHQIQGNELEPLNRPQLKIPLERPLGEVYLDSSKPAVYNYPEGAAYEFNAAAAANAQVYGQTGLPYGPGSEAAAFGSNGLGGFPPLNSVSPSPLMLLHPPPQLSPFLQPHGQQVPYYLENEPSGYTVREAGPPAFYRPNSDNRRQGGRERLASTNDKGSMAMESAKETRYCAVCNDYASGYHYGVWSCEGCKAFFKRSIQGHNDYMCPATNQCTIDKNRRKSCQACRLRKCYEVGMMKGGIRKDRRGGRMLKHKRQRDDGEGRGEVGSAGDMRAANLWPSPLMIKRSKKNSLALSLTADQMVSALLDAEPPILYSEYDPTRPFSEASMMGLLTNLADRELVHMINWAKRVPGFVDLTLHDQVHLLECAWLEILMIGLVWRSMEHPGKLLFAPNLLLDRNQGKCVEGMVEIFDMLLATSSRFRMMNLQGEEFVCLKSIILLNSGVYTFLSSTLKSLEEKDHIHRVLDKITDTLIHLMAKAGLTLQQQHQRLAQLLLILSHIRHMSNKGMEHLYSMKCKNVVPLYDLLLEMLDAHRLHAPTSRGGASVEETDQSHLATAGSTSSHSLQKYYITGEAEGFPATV
Chain of Androgen receptor (Homo sapiens) (P10275 whole entry, looked up): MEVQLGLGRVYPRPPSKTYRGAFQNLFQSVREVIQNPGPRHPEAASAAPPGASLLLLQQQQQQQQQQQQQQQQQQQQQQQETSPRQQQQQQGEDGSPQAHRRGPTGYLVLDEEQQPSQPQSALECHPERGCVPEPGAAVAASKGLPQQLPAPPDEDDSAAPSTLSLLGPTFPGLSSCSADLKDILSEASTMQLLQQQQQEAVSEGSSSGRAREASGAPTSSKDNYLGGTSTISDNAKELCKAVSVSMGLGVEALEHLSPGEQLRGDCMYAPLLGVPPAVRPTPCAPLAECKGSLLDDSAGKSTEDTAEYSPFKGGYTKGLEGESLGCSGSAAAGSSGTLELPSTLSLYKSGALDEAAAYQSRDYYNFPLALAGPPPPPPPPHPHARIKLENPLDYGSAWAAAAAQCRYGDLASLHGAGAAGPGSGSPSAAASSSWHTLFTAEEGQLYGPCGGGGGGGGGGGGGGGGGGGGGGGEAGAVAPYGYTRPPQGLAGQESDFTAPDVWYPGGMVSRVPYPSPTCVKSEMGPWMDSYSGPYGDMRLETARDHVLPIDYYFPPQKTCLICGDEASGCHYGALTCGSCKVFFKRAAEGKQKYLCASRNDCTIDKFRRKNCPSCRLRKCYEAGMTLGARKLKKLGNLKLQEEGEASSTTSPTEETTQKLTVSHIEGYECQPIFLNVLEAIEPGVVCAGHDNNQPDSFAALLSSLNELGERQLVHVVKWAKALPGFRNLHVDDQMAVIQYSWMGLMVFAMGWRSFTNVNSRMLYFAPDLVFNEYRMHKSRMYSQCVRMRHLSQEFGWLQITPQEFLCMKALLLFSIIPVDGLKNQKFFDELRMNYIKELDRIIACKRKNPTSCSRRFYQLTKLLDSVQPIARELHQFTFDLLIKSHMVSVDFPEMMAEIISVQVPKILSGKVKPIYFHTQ
Chain of Estrogen receptor beta (Homo sapiens) (Q92731 whole entry, looked up): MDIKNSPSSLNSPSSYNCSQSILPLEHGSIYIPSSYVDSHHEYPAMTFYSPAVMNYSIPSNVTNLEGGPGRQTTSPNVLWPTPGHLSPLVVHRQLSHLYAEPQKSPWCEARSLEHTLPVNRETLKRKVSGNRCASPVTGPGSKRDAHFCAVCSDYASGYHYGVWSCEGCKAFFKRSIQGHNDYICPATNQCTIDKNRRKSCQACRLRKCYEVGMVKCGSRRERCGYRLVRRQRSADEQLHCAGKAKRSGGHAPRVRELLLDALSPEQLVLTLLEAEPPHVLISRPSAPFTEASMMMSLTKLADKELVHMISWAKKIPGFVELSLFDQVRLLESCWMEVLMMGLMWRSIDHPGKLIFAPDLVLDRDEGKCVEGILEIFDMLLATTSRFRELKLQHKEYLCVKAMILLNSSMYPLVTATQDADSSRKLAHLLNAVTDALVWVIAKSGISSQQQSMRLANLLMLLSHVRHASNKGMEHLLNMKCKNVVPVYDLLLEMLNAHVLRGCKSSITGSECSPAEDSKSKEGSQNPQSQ

`CC(C)c1ccc2sc3ccccc3c(=O)c2c1`: the Potency result in experiment [1], in experiment [2], in experiment [3], in [4], in experiment [5] and in [6] was “inactive” throughout. The Potency entry in experiment [7], in [9], in experiment [10] and in experiment [12] was “inactive” each time. Moreover, the Potency in experiment [8] was 1.72 µM (active). Also, in experiment [11], the compound was called inactive.

As to `Cc1cc(C)c(O)c(C(C)(C)C)c1`, the Potency entry in experiment [1], in experiment [2], in experiment [13], in experiment [14], in [4] and in [5] was “inactive” throughout. Moreover, the Potency result in experiment [6], in experiment [15], in [8], in experiment [16], in experiment [9] and in experiment [10] was “inactive” in each case. Also, the Potency entry in experiment [17] and in experiment [12] was “inactive” each time. The outcome in experiment [11] was inactive.

As for `CCCC(=O)c1cc(O)c(O)cc1O`, the Potency result in experiment [1], in experiment [2], in experiment [14], in [4], in experiment [5] and in [15] was “inactive” each time. Also, the Potency result in [8], in [16] and in experiment [17] was “inactive” each time. For the same compound, in [18], the PLD induction is -3.64% [at 3.15 µM]. Moreover, the Potency in experiment [9] was 54.5 µM (active); in experiment [19], 27.3 µM (active).

Turning to `O[Si](c1ccccc1)(c1ccccc1)c1ccccc1`, the Potency entry in experiment [1], in [2], in experiment [4], in experiment [5], in experiment [6] and in experiment [7] was “inactive” each time. The Potency result in experiment [8], in experiment [16] and in [17] was “inactive” each time. Further, the Potency in [15] was 30.6 µM (active). In addition, the call in experiment [11] was inactive.

Consider `O=C(CCN1CCC(c2ccccc2)C1)c1ccc2c(c1)OCCO2` (configuration not stated), for which the Potency result in [1], in [14], in experiment [3], in experiment [4], in experiment [5] and in [20] was “inactive” in each case. Besides, the Potency result in experiment [8], in experiment [16], in experiment [17] and in experiment [12] was “inactive” each time. The values for the Potency in experiment [9] and in experiment [19] were 33.5 µM (active) and 18.8 µM (active), respectively. In addition, the outcome in [11] was inactive.

Take `O=C(NCc1ncc(C(F)(F)F)cc1Cl)c1c(Cl)cccc1Cl`: the Potency result in experiment [1], in experiment [2], in experiment [4], in experiment [5], in experiment [20] and in experiment [8] was “inactive” each time. Also, the Potency entry in experiment [16], in experiment [9], in [10] and in [17] was “inactive” in each case. In addition, the Potency in [13] was 21.9 µM (active); in experiment [15] it was 54.5 µM (active). Also, in experiment [11], the call was inactive.

As to `Oc1cccc2c(O)cccc12`, the Potency result in [1], in [2], in [14], in experiment [3], in [4] and in [5] was “inactive” each time. In addition, the Potency entry in [6], in experiment [8], in [16] and in experiment [17] was “inactive” in each case. For the same compound, the Potency is 54.5 µM (active) in experiment [7], 30.6 µM (active) in experiment [10] and 10.9 µM (active) in experiment [19].

Turning to `CCCOC(=O)c1ccc(O)cc1`, the Potency entry in [1], in [2], in experiment [4], in experiment [5], in [20] and in experiment [6] was “inactive” each time. Moreover, the Potency entry in experiment [7], in experiment [18], in experiment [16], in [9], in [10] and in [17] was “inactive” in each case. Also, in experiment [13], the Potency was 21.9 µM (active).
